The record followed here is PubChem BioAssay.

Values joined by “and” are separate entries in the source; they are usually repeats but may differ in a detail not shown here. Identical values can stand only once. Inconclusive results are not listed. Active and inactive are the calls of the source. Unless noted, no cut-off is given here; in the data, nearly all actives have AC50 up to about 26 µM.

Assay [1] is described as follows: growth inhibition of DIPG glioma cells, dose response, cell-based, SU-DIPG-XVII, MIPE5.0, CellTiter-Glo, qHTS (AID 1347060).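 For AC50: cells exposed to compound for 48 hours before viability readout.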 Conditions: SU-DIPG-XVII viability, CellTiter-Glo ATP luminescence. (Cellular ATP, detected with luciferase, serves as a proxy for viable cell number.)
Assay [2] is described as follows: growth inhibition of DIPG glioma cells, dose response, cell-based, JHH-DIPG-1, MIPE4.0, CellTiter-Glo, qHTS (AID 1347062; cut-off not given, nearly all actives have AC50 up to about 27 µM;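 for AC50: cells exposed to compound for two days before readout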). As to conditions: JHH-DIPG-1 viability, CellTiter-Glo ATP luminescence.
A short description of assay [3]: growth inhibition of DIPG glioma cells, dose response, cell-based, SU-DIPG-IV, MIPE4.0, CellTiter-Glo, qHTS (AID 1347063; cut-off not given, nearly all actives have AC50 up to about 30 µM;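 note: compound exposure lasted 48 hours before the viability readout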). Conditions: SU-DIPG-IV viability, CellTiter-Glo ATP luminescence.
Assay [4] is described as follows: growth inhibition of DIPG glioma cells, dose response, cell-based, SU-DIPG-XIII, MIPE5.0, CellTiter-Glo, qHTS (AID 1347064; cut-off not given, nearly all actives have AC50 up to about 23 µM;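 for AC50: cells exposed to compound for 48 hours before the viability read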). Conditions: SU-DIPG-XIII viability, CellTiter-Glo ATP luminescence.
Assay [5] in a line: viability loss in pontine glioma line – cell-based, SU-DIPG-XXV, MIPE5.0, CellTiter-Glo, qHTS, dose response (AID 1347065).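 Note: cells exposed to compound for 48 hours before ATP readout.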 As to conditions: CellTiter-Glo ATP luminescence.
Assay [6] can be described thus: SU-DIPG-VI glioma cell viability, MIPE4.0 library, CellTiter-Glo luminescence, qHTS (AID 1347066; cut-off not given, nearly all actives have AC50 up to about 30 µM;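 note: cells exposed to compound for 48 hours before readout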). Conditions: CellTiter-Glo ATP luminescence.
A short description of assay [7]: JHH-DIPG-1 glioma cell viability, MIPE5.0 library, CellTiter-Glo luminescence, qHTS (AID 1347067).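 Note: cells exposed to compound for 48 hours before readout.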 Conditions: JHH-DIPG-1 glioma viability, CellTiter-Glo ATP luminescence.
Assay [8] in a line: SU-DIPG-XXV glioma cell viability, MIPE5.0 library, qHTS (AID 1347068; cut-off not given, nearly all actives have IC50 up to about 30 µM;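 for IC50: cells exposed to compound for 48 hours before viability readout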).
The nature of assay [9]: growth inhibition of DIPG glioma cells, dose response, cell-based, SU-DIPG-XIII, MIPE4.0, CellTiter-Glo, qHTS (AID 1347061; cut-off not given, nearly all actives have AC50 up to about 37 µM;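 note: cells exposed to compound for 48 hours before readout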). Conditions: SU-DIPG-XIII viability, CellTiter-Glo ATP luminescence.
The nature of assay [10]: sensitizers of A549 cells to miR-34 induction, primary screen, imaging, A549 dox-inducible miR-34, nuclei and caspase counts (AID 1347080;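 active = compounds whose cell count with miR-34 switched on is under 0.7 times the count with it off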). As to conditions: A549 miR-34 inducible, Hoechst nuclei count, 48 h.
A short description of assay [11]: survival rescue of mitochondrial mutant cells in low glucose, primary screen, MELAS cybrids, Rieske KO mouse fibroblasts, CellTiter-Glo (AID 1508586;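 active = mean z-score across replicates of 1.96 or higher in either the MELAS or the Rieske mutant cell line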;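 note: z relative to plate mean and SD of compound and empty wells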).
The mark [12] stands for this setting: stronger effect = lower value, cell number ratio, induced over uninduced.
[13] abbreviates: measured here: relative caspase fold change +Dox/-Dox.
The mark [14] stands for this setting: measured here: total cells with miR-34 induction, stronger effect = lower value.
[15] abbreviates: measured here: total cells without miR-34 induction.
[16] abbreviates: MELAS cybrid survival, CellTiter-Glo 48 h, stronger effect = higher value.
Where [17] appears, read: Rieske KO mouse fibroblast survival, CellTiter-Glo 72 h.

With `CCN(CC)CCNC(=O)c1ccc2nc(-c3ccccc3)c(-c3ccc(CN4CCC(n5c(=O)[nH]c6ccccc65)CC4)cc3)nc2c1`, the AC50 – broadly, the concentration giving half of the maximal activity seen – in assay [1] was 11.8 µM (active); in [2], 8.33 µM (active); in [3] it was 4.69 µM (active); in assay [4], 14.8 µM (active); in [5] it was 10.5 µM (active); in assay [6] it was 3.32 µM (active). For the same molecule, the AC50 in assay [7] was 10.5 µM (active). In addition, the IC50 (as a rule, the concentration that gives 50% inhibition) in assay [8] is 7.42 µM (active).

Regarding `C[C@H](NC(=O)/C(C#N)=C/c1cccc(Br)n1)c1ccccc1`, the AC50 in assay [1] is 7.42 µM (active); in [2], 9.35 µM (active); in assay [3] it was 7.43 µM (active); in assay [4], 7.42 µM (active); in assay [5] it was 3.72 µM (active); in assay [6], 14.8 µM (active). Besides, the AC50 in assay [7] is 9.34 µM (active).

In the case of `Clc1ccc(COC(Cn2ccnc2)c2ccc(Cl)cc2Cl)cc1` (stereo not drawn), the AC50 in assay [1] is 18.6 µM (active); in [5] it was 16.6 µM (active); in assay [7] it was 13.2 µM (active). For the same molecule, the molecule was classed as inactive in assay [9].

For `O=C(O)[C@H](CC(=O)N1C[C@H]2CCCC[C@H]2C1)Cc1ccccc1`, the molecule was classed as inactive in assay [1], in [2], in [3], in [4], in [5] and in assay [6]. In addition, the call in assay [7] and in assay [8] was inactive.

Take `CCc1cnn2c(NCc3ccc[n+]([O-])c3)cc(N3CCCC[C@H]3CCO)nc12`: the AC50 in [1] is 0.0372 µM (active); in assay [2], 0.0235 µM (active); in assay [3], 0.0187 µM (active); in assay [4] it was 0.0372 µM (active); in assay [5], 0.0295 µM (active); in [7], 0.0417 µM (active). For the same molecule, in assay [6], the molecule was classed as inactive.

On to `COc1ccc(-c2oc3c(CC=C(C)C)c(O)cc(O)c3c(=O)c2O)cc1`, for which the AC50 in assay [1] was 20.9 µM (active); in [4] it was 16.6 µM (active); in [5], 18.6 µM (active). Also, the call in assay [2], in assay [3] and in [8] was inactive.

With `COc1cccc(Nc2c(C(N)=O)cnc3c(C)cc(S(=O)(=O)c4cccc(C(=O)N(C)C)c4)cc23)c1`, the result in assay [1], in assay [2], in assay [3], in assay [4], in assay [6] and in assay [7] was inactive. For the same molecule, the outcome in [8] was inactive. For the same molecule, the fold change in assay [10] (setting [12]) was 0.95 (inactive); in assay [10] (setting [13]), 0.8. In addition, the cell count in assay [10] (setting [14]) turned out to be 9130; in [10] (setting [15]) it was 9610. Also, the z-score in assay [11] (setting [16]) is -0.192 (inactive); in [11] (setting [17]), -1.7.

Turning to `O=C(O)C1=CO[C@@H](O[C@@H]2O[C@H](CO)[C@@H](O)[C@H](O)[C@H]2O)[C@@H]2C(CO)=CC[C@H]12`, the outcome in assay [1], in assay [2], in [3], in assay [4], in assay [6] and in [7] was inactive. For the same molecule, the result in [8] was inactive.

Turning to `OCCNC1CCCc2c1[nH]c1ccc(-c3ccccc3)cc21` (stereo not drawn), the AC50 in assay [1] was 18.6 µM (active); in assay [2], 26.4 µM (active); in assay [3] it was 20.9 µM (active); in assay [4], 13.2 µM (active); in [5] it was 10.5 µM (active); in assay [7], 10.5 µM (active).

On to `CC(C)=CC[C@@H](O)C1=CC(=O)c2c(O)ccc(O)c2C1=O`, for which the concentration at half-maximal activity (AC50) was 20.9 µM (active) in [1]; 0.526 µM (active) in assay [2]; 2.96 µM (active) in assay [3]; 11.8 µM (active) in assay [4]; 10.5 µM (active) in [5]; 2.96 µM (active) in assay [6]. For the same molecule, the fold change in [10] (setting [12]) was 1.09 (inactive) and 1.03 (inactive); in assay [10] (setting [13]) it was 1.1 and 1.06. For the same molecule, the cell count is 2290 and 4460 in [10] (setting [14]); 2110 and 4340 in assay [10] (setting [15]). In addition, the z-score in assay [11] (setting [16]) was -1.24 (inactive); in assay [11] (setting [17]), 1.65.
